Assay [1] in a line: qHTS profiling for inhibitors of Plasmodium falciparum proliferation (AID 504749). Also: nearly all actives have a fitted effect of over 60% in size.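 As to activity, negative = inhibition: 0% = DMSO vehicle and full inhibition = artemisinin control.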 The following applies: P. falciparum in erythrocytes, SYBR Green DNA, 72 h. In short, it runs like this:
(§1)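 SYBR Green fluorescence (ex 485 nm, em 535 nm) reports parasite DNA after 72 h compound exposure of infected red cells at 0.3% parasitemia, 2.5% hematocrit; signal normalized to 0.29 uM artemisinin and vehicle wells.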

The next assay has as its system 3D7. Described as above. The following applies: P. falciparum in erythrocytes, SYBR Green DNA, 72 h; series mostly up to 28.7 µM. In short, it runs like this:
as §1

In a further assay the test system is 7G8. Described as above. The settings on record: P. falciparum in erythrocytes, SYBR Green DNA, 72 h; series mostly up to 28.7 µM. The procedure, abridged:
as §1

For the next assay, the system named is AA1029. The description is as above. The settings on record: P. falciparum in erythrocytes, SYBR Green DNA, 72 h; series mostly up to 28.7 µM. The procedure, abridged:
as §1

A further assay relates to AS120. The description is as above. The following applies: P. falciparum in erythrocytes, SYBR Green DNA, 72 h; series mostly up to 28.7 µM. The procedure, abridged: as §1
The next assay concerns ATS189. Described as above. The settings on record: P. falciparum in erythrocytes, SYBR Green DNA, 72 h; series mostly up to 28.7 µM. The procedure, abridged: as §1
Setting [2] is: at 28.7 µM (top of the series), parasite line A.
Where [3] appears, read: at 28.7 µM (top of the series), parasite line B.
The mark [4] stands for this setting: at 12.8 µM (top of the series), parasite line A.
Where [5] appears, read: at 12.8 µM (top of the series), parasite line B.

Inconclusive results are not listed. Unmarked numbers belong to inactive results. Activity calls are given as the source filed them. Calls follow the shape of the dose curve; as a rule, active = well fitted inhibition curve with a large enough effect; inconclusive = small, poorly fitted or top-dose-only effect; inactive = flat fitted curve, though single readings scatter.
Potency is read from the fitted curve at half-maximal effect.

For `CC(C)CCCC(C)N` (stereo not given), the figures for the activity, negative = inhibition in assay [1] (setting [2]) and in assay [1] (setting [3]) were 13% and -1.67%, respectively. Moreover, the Potency entry in the assay on 3D7, with 7G8, in the assay with AA1029, with AS120 and in the assay with ATS189 was “inactive” throughout.
In the case of `NC(=S)N/N=C/c1cccnc1`, the activity, negative = inhibition is 13.2% in assay [1] (setting [2]) and 8.73% in assay [1] (setting [3]). Further, the Potency result in the assay with 3D7, with 7G8, in the assay on AA1029, in the assay with AS120 and in the assay with ATS189 was “inactive” each time.
With `CC(=O)Nc1ncc([N+](=O)[O-])s1`, the activity, negative = inhibition in assay [1] (setting [2]) was 11.2%; in assay [1] (setting [3]) it was 9.19%. In addition, the Potency entry in the assay on 3D7, in the assay with 7G8, with AA1029, in the assay with AS120 and in the assay on ATS189 was “inactive” in each case.
Take `CC(C)Nc1cccnc1N1CCN(C(=O)c2cc3cc(NS(C)(=O)=O)ccc3[nH]2)CC1`: the activity, negative = inhibition in assay [1] (setting [2]) is -10.7%; in assay [1] (setting [3]) it was 24%. Moreover, the Potency entry in the assay with 3D7, in the assay on AA1029, in the assay with AS120 and with ATS189 was “inactive” throughout. The Potency in the assay with 7G8 is 12.6 µM (active).
As to `O=C(O)C1(C(=O)O)CCC1.[NH2-].[NH2-].[Pt+2]`, the activity, negative = inhibition was -5.41% in assay [1] (setting [2]) and -0.756% in assay [1] (setting [3]). The Potency entry with 3D7, with AA1029, with AS120 and in the assay with ATS189 was “inactive” each time. Besides, the Potency in the assay on 7G8 is 14.1 µM (active).
Turning to `NS(=O)(=O)c1cc(C(=O)O)cc(N2CCCC2)c1Oc1ccccc1`, the figures for the activity, negative = inhibition in assay [1] (setting [4]) and in assay [1] (setting [5]) were 5.58% and 15.6%, respectively. Moreover, the Potency result in the assay with 3D7, in the assay on 7G8, in the assay with AA1029, in the assay on AS120 and with ATS189 was “inactive” throughout.
For the molecule `C#C[C@]1(O)CC[C@H]2[C@@H]3CCC4=Cc5oncc5C[C@]4(C)[C@H]3CC[C@@]21C`, the activity, negative = inhibition is -28.2% in assay [1] (setting [2]) and -11.7% in assay [1] (setting [3]). Moreover, the Potency result in the assay with 3D7, in the assay on 7G8, in the assay on AA1029, in the assay with AS120 and with ATS189 was “inactive” each time.
Consider `CCOC(=O)c1ccc(N)cc1`, for which the activity, negative = inhibition is 6.05% in assay [1] (setting [4]) and 7.01% in assay [1] (setting [5]). Also, the Potency entry in the assay with 3D7, in the assay on 7G8, with AA1029, in the assay with AS120 and in the assay on ATS189 was “inactive” in each case.
For `Cc1cc(NS(=O)(=O)c2ccc(N)cc2)nc(C)n1`, the results for the activity, negative = inhibition in assay [1] (setting [2]) and in assay [1] (setting [3]) were 9.36% and 5.66%, respectively. In addition, the Potency result in the assay on 3D7, with 7G8, in the assay with AA1029, in the assay with AS120 and in the assay with ATS189 was “inactive” each time.
In the case of `CCCN(CCC)S(=O)(=O)c1ccc(C(=O)O)cc1`, the activity, negative = inhibition was 12.1% in assay [1] (setting [2]) and 6% in assay [1] (setting [3]). For the same molecule, the Potency result in the assay on 3D7, in the assay with 7G8, in the assay with AA1029, in the assay on AS120 and in the assay with ATS189 was “inactive” throughout.
For `C/C=C/c1ccc(O)c(OC)c1`, the figures for the activity, negative = inhibition in assay [1] (setting [2]) and in assay [1] (setting [3]) were 3.92% and -10.3%, respectively. The Potency entry in the assay with 3D7, with AA1029, in the assay on AS120 and in the assay with ATS189 was “inactive” each time. The Potency in the assay on 7G8 is 10 µM (active).
Take `CCOc1ccccc1C(N)=O`: the activity, negative = inhibition was -8% in assay [1] (setting [2]) and 15.4% in assay [1] (setting [3]). The Potency entry with 3D7, in the assay on 7G8, in the assay with AA1029, in the assay with AS120 and with ATS189 was “inactive” in each case.
As for `CC(=O)Nc1ccc(OCC(O)CNC(C)C)cc1` (stereo not given), the activity, negative = inhibition is 13.4% in assay [1] (setting [2]) and 11.8% in assay [1] (setting [3]). Also, the Potency result in the assay with 3D7, with 7G8, with AA1029, with AS120 and with ATS189 was “inactive” each time.
`CCNC(=O)NCc1cccc(Cl)c1`: the activity, negative = inhibition in assay [1] (setting [2]) is 14.6%; in assay [1] (setting [3]), 3.44%. The Potency result in the assay with 3D7, with 7G8, with AA1029, with AS120 and in the assay with ATS189 was “inactive” each time.
`Nc1ccc(C(=O)NCC(=O)O)cc1`: the activity, negative = inhibition in assay [1] (setting [4]) was 7.06%; in assay [1] (setting [5]), 8.58%. Further, the Potency entry with 3D7, in the assay on 7G8, in the assay on AA1029, with AS120 and in the assay with ATS189 was “inactive” each time.

The values above are taken from PubChem BioAssay (NCATS).
